# Measurements taken from PubChem BioAssay AID463173 (ICCB-Longwood Screening Facility, Harvard Medical School, 2010).
# Hit rate of the full screen: of about 52,000 compounds, about 4,300 (8.3%) were called active. No stated cut-off is given here; in the data, active means survival mostly below about 52% (no sharp cut-off); inactive means mostly above about 56%. The list comes from a sample in which actives are over-represented; it also holds similar structures and randomly drawn compounds.
# Tested on: DeltatarO mutant
# Assay: growth inhibition of S. aureus wild type versus tarO mutant, primary screen, teichoic acid synthesis inhibitors, RN4220, OD600 (AID 463173)
# Details: OD600, 18 h, stronger effect = lower value, screened at 18.75 µg/mL (by protocol)
row,Compound,survival
1,CC1=C(C(=O)Nc2cccc(Cl)c2C)C2(CCCCCC2)OC1=O,0% (active)
2,CCN1C(=O)N(CC)C2NC(=S)NNC21 (stereo unspecified),91% (inactive)
3,Cc1ccc(C(C(=O)NC2CCCCC2)N(C)Cc2ccccc2)cc1 (stereo unspecified),-3% (active)
4,N#Cc1c(N)nc(SCc2ccccc2)c(C#N)c1-c1cccs1,49% (inactive)
5,CCn1cc(C(=O)NCc2ccc(C)cc2)c(=O)c2cc(S(=O)(=O)N(C)C3CCCCC3)ccc21,75% (inactive)
6,COc1ccc(CNC(=O)CCC2N=C3c4ccccc4N=C(SCc4ccccc4F)N3C2=O)cc1 (stereo unspecified),37% (active)
7,Cc1ccccc1NC(=O)CN(c1ccc(Cl)cc1Cl)S(=O)(=O)c1ccccc1,44% (inactive)
8,Cc1c(NC(=O)Nc2ccccc2C(F)(F)F)sc2nc3n(c(=O)c12)CCC(C)CC3 (stereo unspecified),83% (inactive)
9,Cc1ccc(S(=O)(=O)N2CCc3cc(C(=O)Nc4ccc(C)c(C)c4)ccc32)cc1,60% (inactive)
10,CCNC1CC(=O)N(c2ccc(C(=O)OCC)cc2)C1=O (stereo unspecified),112% (inactive)
11,CN1C(=O)c2ccccc2Sc2ccc(NC(=O)NCc3ccccc3Br)cc21,51% (inactive)
12,Cc1cc(C)c2oc(C(=O)NCCc3ccc(S(N)(=O)=O)cc3)cc(=O)c2c1,63% (inactive)
13,CCN(c1ccccc1C)S(=O)(=O)c1nnc(NC(=O)c2ccccc2C)s1,15% (active)
14,CCC(=O)NCc1nc2ccccc2n1Cc1ccccc1,122% (inactive)
15,CCC(C)c1ccc(NC(=O)CSc2nncn2N)cc1 (stereo unspecified),76% (inactive)
16,Cc1ccccc1C(=O)Oc1c(Sc2ccccc2)c(C)nn1C(C)(C)C,21% (active)
17,CC1CCC(NC(=O)CCc2cn(Cc3ccccc3Cl)c3ccccc23)CC1 (stereo unspecified),51% (active)
18,COc1ccccc1N1CCN(C(=O)c2cc(-c3ccc(C)c(F)c3)on2)CC1,66% (inactive)
19,COc1ccc(NC(=O)CCc2c(C)nc3cc(-c4cccc(F)c4)nn3c2C)cc1Cl,129% (inactive)
20,Cc1cc(C)cc(NC(=O)c2cc(S(=O)(=O)N3CCc4ccccc43)cn2C)c1,63% (inactive)
21,N#CC1=C(N)NC(SCC(=O)Nc2ccc(Br)cc2)=C(C#N)C12CCCCC2,12% (active)
22,COc1ccc(CNC(=O)c2cc(-c3ccc(Cl)cc3)n[nH]2)cc1,78% (inactive)
23,CCN1Cc2cccc(C(=O)Nc3ccc(F)cc3)c2C1=O,129% (inactive)

row,Compound,survival
1,Cc1ccc(S(=O)(=O)c2nc(-c3ccccc3)oc2SCC(=O)NC2CCCCC2)cc1,166% (inactive)
2,Cc1ccc(NC(=O)c2ccc(Cl)cc2Cl)c(C(=O)c2ccccc2)c1,-1% (active)
3,COc1ccc(C(=O)NCCc2sc(-c3ccc(Cl)cc3)nc2C)c(OC)c1,123% (inactive)
4,Cc1ccc(C(C)C)c(OCCSc2nc3ccccc3n2CC(O)CO)c1 (stereo unspecified),48% (inactive)
5,COc1ccc(C)cc1NC(=O)N1CCCn2nc(C)cc21,73% (inactive)
6,COc1cccc2cc(C(=O)Nc3ccc(N4CCNCC4)cc3)c(=O)oc12,99% (inactive)
7,C=C(C)Cn1c(SCC(=O)c2ccc(Br)cc2)nc2sc3c(c2c1=O)CCCC3,50% (inactive)
8,O=C(Nc1ccc(Br)cc1)c1cc(-c2cccs2)nc2ccccc12,83% (inactive)
9,Cc1cc(-c2ccccc2)nc2cc(C(N)=O)nn12,71% (inactive)
10,CCOc1ccc(OCC)c(NC(=O)c2nnn(Cc3cc(Br)ccc3OC)c2N)c1,61% (inactive)
11,O=C(Nc1cccc(Cl)c1)c1cc(S(=O)(=O)N2CCCc3ccccc32)ccc1F,108% (inactive)
12,O=C(OCC1CCCO1)c1ccc2c(c1)N(Cc1ccc(F)cc1)C(=O)c1ccccc1S2(=O)=O (stereo unspecified),101% (inactive)
13,O=C(Nc1ccc(F)cc1)c1ccc(Cn2nc(N3CCN(c4ccccc4)CC3)ccc2=O)o1,82% (inactive)
14,Cc1ccc(CNC(=O)C2CCCN(S(=O)(=O)c3cn(C)cn3)C2)cc1 (stereo unspecified),94% (inactive)
15,O=C(CSc1nc(-c2ccccc2)nc2c1CCCC2)c1ccc(Cl)cc1,76% (inactive)
16,CCNC(=O)c1ccc(NC(=O)N2CCCCc3ccccc32)cc1,102% (inactive)
17,O=C(Nc1nc2c(F)cccc2s1)c1ccc(S(=O)(=O)N2CCOCC2)cc1,103% (inactive)
18,CCC(=O)N1CCc2cc(S(=O)(=O)CCC(=O)N3CCN(c4cccc(C)c4)C(C)C3)ccc21 (stereo unspecified),76% (inactive)
19,COc1ccccc1C(=O)Nc1nnc(SCc2cc(=O)c3cc(Cl)ccc3[nH]2)s1,62% (inactive)
20,Cc1ccccc1-n1c(=O)c2c3c(sc2n2cnnc12)CCCC3,72% (inactive)
21,CCc1ccc(NC(=O)c2sc3nc(C)c(Cl)c(C)c3c2NC(=O)c2ccccc2)cc1,76% (inactive)
22,Cc1ccc(NS(=O)(=O)c2ccc3c(c2)NC(=O)CCS3)cc1C,79% (inactive)
23,COC(=O)CN(c1ccccc1Cl)S(C)(=O)=O,52% (inactive)
